# Results from the supplement of paper PMC11417369.
# Over roughly 25,000 sequences, “ln(normalized median fluorescence intensity)” has its median near 9.3; the highest 2% begin near 10. The sample holds the highest values, similar sequences and a random draw of the others, so the mix is not that of the screen.
# Tested on: PF3D7_0420300 AP2 domain 1 (GST-tagged)
# Assay: gcPBM binding intensity (ln(normalized median fluorescence intensity)); higher = stronger DNA binding
# Procedure, shortened: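 Binding intensity values are the highest Masliner-normalised natural-log median intensity among replicate spots of either probe orientation. The binding step lasted 1 h in 1× PBS with 1% milk, 0.2 mg/ml BSA, 0.5% salmon testes DNA and 0.03% Triton X-100, using GST-tagged P. falciparum DNA-binding domains expressed in E. coli on an Agilent 4 × 180k array of primer-extended double-stranded 36-bp intergenic genomic probes plus negative controls. Alexa488 anti-GST antibody and a 488 nm scan detected bound protein.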
row,Sequence,gcPBM binding intensity (ln)
1,ATAAAAACATAAAAATGTACATATATATATATATAT [XGTACX_site7165],9.23
2,TTTATTTATTAATACACACACACACGCCCACAAAAT [CACACA_site6253],10.2
3,ATAATTTAAAAACATTGTACATTAATATATATGTAT [XGTACX_site8970],9.12
4,CTATATCATTTTCTAGCACACACATTGTTATTACCT [CACACA_site8204],9.84
5,CTTTTTAATAAATATACACACACAAAAAAAAAAAAA [CACACA_site9316],9.73
6,CTAGCAAATACATACACACACACACGGATACCTATA [CACACA_site7609],10.2
7,CATATACACGAACACACACACACACGCACAAAAAAA [CACACA_site6376],10.2
8,GACAATTATATGTAGGTGCATATACAAATTTTTTAA,9.11
9,AGTATACACAGACACACACACACATATATATATATA [CACACA_site8510],10.2
10,TTAACAAATAAACACACACACACACCCAAAAAAAAA [CACACA_site8068],10.1
11,ATAAATATATATTTACGTACATATTATATATATATA [XGTACX_site6172],9.27
12,AGTGGACTTTTTTTTTTTTTTTTTTTTTTTTTATTA [CACACA_negctrl_site547],9.2
13,AAAAATCATTTAAGAACACACAAATATTTCCATTAA [CACACA_site1488],9.35
14,TCTTCTTAACCAACTATGAAAAGGAAAAATATAACA [GTGCAC_negctrl_site565],9.06
15,ATGTATATGTCTATATGTACTTATATTTTATTTTTT [XGTACX_site5902],9.37
16,AAATAAAATAAAATAAAATAAAATTCTTTGATACCT [TGCATGCA_negctrl_site604],9.16
17,AAAAATTAAAATATTATAGTTGAAACTTTTATAAAT [TGCATGCA_negctrl_site454],8.81
18,CATATTTGGAAACACACACACATATTTATATATATA [CACACA_site3569],9.95
19,TTTTTTATTTTTTACATATTTAGCTCATATTTATAT [GTGCAC_negctrl_site491],9.44
20,TTAAACGTACATAATACACACACATGTAGACATATA [CACACA_site8635],9.79

row,Sequence,gcPBM binding intensity (ln)
1,CATATACACGAACACACACACATATATATATATATA [CACACA_site4437],9.84
2,CATACACCCATACATACACACATACATATATATATA [CACACA_site8591],9.7
3,TTTTGCGAAAAAAGGTGTACTGTAAATATATTGAGG [XGTACX_site8941],9.09
4,AAAAAAAACAGACACACACACATAAATATAAATAAA [CACACA_site6214],9.96
5,CACAAAAATAAACACACACACATATATATTTATTAT [CACACA_site5923],10.2
6,TAATAATAGTAAATATGTACATATATATATATATAG [XGTACX_site4602],9.26
7,ATAATACACAAGCACACACACACACGGATATTTATA [CACACA_site6714],10.3
8,AAAAAAATAACAAAAGTGCATTTTTATGAGTTATCT,9.2
9,TAAATAAATACATACACACACATACCTATATTTATA [CACACA_site7466],9.93
10,TATTAAACTAAATGTAGTACATACACAAAAGAAACC [XGTACX_site606],9.75
11,TTTATGGATGTGTATGCATGCCTAAATAAATATATG [TGCATGCA_site916],9.1
12,AATTAACAAAGACACACACACACACGCACAAAAAAA [CACACA_site6388],10.2
13,ATATATGTAATAAATAGTACACACACACATATATAT [XGTACX_site2817],10.3
14,AAAAAAAACAGACACACACACATTCAATATAAAACA [CACACA_site41],10.2
15,TTTTTTTTTGTTTACACACACAAAATATTATATGTA [CACACA_site2470],9.66
16,ATTTCATACAGACACACACACAAACAAACATATATA [CACACA_site979],10.1
17,ATAGTATACAGACACACACACACACCGATATATATA [CACACA_site8511],10.3
18,CACAAATATATACATACACACATATATACACATATA [CACACA_site8024],9.86
19,GGCATGACTATCTGCACACATAAAAATAAGAAATAC [CACACA_site841],9.56
20,TATATATATATATATACATGCATTTCTCATGTACAT [TGCATGCA_site621],9.14

row,Sequence,gcPBM binding intensity (ln)
1,TAATATGAAATGTGTACACACGCACCCACAAAAAAA [CACACA_site8949],9.74
2,TTTTTTTTTTTTTGTAGTACATTATGTATATTTTTA [XGTACX_site7810],9.23
3,AATAGTAAAAGATATACACACACCAAAAAATAGAAT [CACACA_site2289],10.3
4,TAATAAATAGGACACACACACATATATATATATTAT [CACACA_site4891],10.1
5,TTTAACAACTATTTCTGTACACATTTTTATATAATT [XGTACX_site4917],9.47
6,CACAGTGATATAAAAACACACATGAATTATAATTTC [CACACA_site1667],9.43
7,CAAAAACATACCTACACACACAATATGTATAAATAA [CACACA_site7617],10
8,CAACATTTGAGACACACACACATACAAACAAACAAA [CACACA_site7538],10
9,TTAATATATTAAATCTTACACACTAAAAAATATGTA [CACACA_site307],9.16
10,ATACTAAATGAACACACACACATATATATATATAAT [CACACA_site4232],10.1
11,TTTAACATAAATTAAACACACAATAAAATACATTAA [CACACA_site6699],9.54
12,AAAATAATAAATAAATGTACATATATATATATATAT [XGTACX_site3078],9.1
13,AATATAAATGTGATTACACACAACAGATTTAAATGG [CACACA_site4802],9.53
14,AAAAAAAAAAAACACACACACACACCCATATACATA [CACACA_site2664],10.3
15,CAAACAAACGGACACACACACACACCCAAAAATGAT [CACACA_site5363],10.1
16,TATATAAATAGACACACACACACCTTATAATTACTA [CACACA_site7828],10
17,CATACATACAGACACACACACATATAAATACATACA [CACACA_site6533],10
18,CAAAAAAAATTATACACACACACACCCATATATATA [CACACA_site1044],10.2
19,TTTTTTTTTTTTTTTTTTTTCTTCATTTAATTTATA [GTGCAC_negctrl_site17],8.31
20,TAATTTTTTTTAAATACACACTGAAATGTGAATTTT [CACACA_site4476],8.96
